From PubChem BioAssay
SW480 rereplic: DNA re-replication induction in SW480 cells. Potency, µM (highest dose often 46.1 µM), without a hit: top-dose re-replication activation, usual class: activators. hit rate 1.8% among 340,000. AID 624297. SW480 DNA re-replication, Hoechst DNA content imaging, 48 h; further: % of control where 0% means no effect; nearly all actives have a fitted effect of over 55% in size
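Compounds, transferred as 23 nL by pin tool, were incubated with cells for 48 hr; DNA content per nucleus was then quantified by Hoechst staining and fluorescence plate imaging.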
RORgamma inh: blocks mouse ROR gamma transcriptional activity; P51450; Drosophila S2 Gal4-RORgamma UAS-luciferase reporter, 20 h; Potency, µM (series often up to 53.6 µM), without a hit: at the highest dose activity change, negative = inhibition, hits mostly inhibitors; hit rate 5.4% among 310,000; AID 2551; further: on the % scale 0 is the no-effect control and ±100 the full control effect; nearly all actives have a fitted effect of over 60% in size
Target sequence (P51450 whole entry, looked up, the tested form may be a part): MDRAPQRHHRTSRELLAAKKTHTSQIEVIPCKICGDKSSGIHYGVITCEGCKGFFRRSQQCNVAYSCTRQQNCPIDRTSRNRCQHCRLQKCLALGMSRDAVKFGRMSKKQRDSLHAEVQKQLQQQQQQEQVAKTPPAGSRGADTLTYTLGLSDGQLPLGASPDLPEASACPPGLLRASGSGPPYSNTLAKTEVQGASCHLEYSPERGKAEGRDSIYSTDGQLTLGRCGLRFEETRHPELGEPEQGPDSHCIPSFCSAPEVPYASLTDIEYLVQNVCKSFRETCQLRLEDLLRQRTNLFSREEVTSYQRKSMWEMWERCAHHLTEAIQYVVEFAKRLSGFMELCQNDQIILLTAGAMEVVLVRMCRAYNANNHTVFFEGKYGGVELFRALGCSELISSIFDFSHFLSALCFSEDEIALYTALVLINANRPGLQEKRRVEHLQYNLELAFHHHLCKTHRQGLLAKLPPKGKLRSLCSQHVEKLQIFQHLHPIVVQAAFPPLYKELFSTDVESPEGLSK
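Read-out: Photinus luciferase luminescence; inhibitors lower reporter signal. Insect Schneider cells with Gal4-ROR gamma fusion under metallothionein promoter, UAS reporter; 700 uM final copper sulfate induction, 20 hr, ambient temperature.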
MCF10A rerep: DNA re-replication induction in MCF 10a cells; MCF 10A DNA re-replication, Hoechst nuclear intensity, 48 h; Potency, µM (doses to about 46.1 µM), for inactives: at the top dose activity, positive = re-replication, usual class: activators; hit rate 2.9% among 350,000; further: % of control where 0% means no effect; nearly all actives have a fitted effect of over 50% in size
VP16 counter: inhibits Gal4-VP16 luciferase reporter, ROR gamma counter-screen. hit rate 3.5% among 310,000. AID 2546. Potency, µM (series often up to 53.6 µM), for inactives: at the top dose activity, negative = inhibition, usual class: inhibitors. Drosophila S2 Gal4-VP16 UAS-luciferase, luminescence, 20 h;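 further: Gal4-VP16 expression switched on by copper sulfate through the metallothionein promoter; on the % scale 0 is the no-effect control and ±100 the full control effect; nearly all actives have a fitted effect of over 50% in size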
ELG1 repair inh: blocks ELG1-dependent DNA repair in HEK293T cells. HEK293T ELG1-luciferase reporter, luminescence, 16 h; DNA damage induced by 5-fluorouridine. hit rate 2.3% among 330,000. AID 504467. Potency, µM (highest dose often 46.1 µM), inactives show at the highest dose activity change, negative = inhibition, hits mostly inhibitors; further: on the % scale 0 is the no-effect control and ±100 the full control effect; nearly all actives have a fitted effect of over 55% in size
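Cells (2,000 per well) received 5-fluorouridine plus test compound or DMSO and were incubated 16 hr at 37 °C, 5% CO2. Luciferase activity was read by luminescence 30 min after ONE-Glo addition; signal suppression marked inhibition of damage-induced ELG1 function.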
Starred values were filed as active, the others as inactive; ? = inconclusive; . = no result shown; [ ] = dose if it differs, or a comment. Compounds with a hit are over-represented: about 10% of the library has one in this group of screens. The call rests on the fitted dose curve; in most records, active means well fitted curve in the direction sought with a large enough effect; inconclusive means small, poorly fitted or top-dose-only effect, or another doubt; inactive means no such curve, though single readings can be large; an effect the other way counts as inactive or inconclusive. Potency means the concentration at half of the fitted maximal effect.

SMILES | SW480 rereplic | RORgamma inh | MCF10A rerep | VP16 counter | ELG1 repair inh
Cc1ccc(C)c(S(=O)(=O)N2CCCOC2CNC(=O)C(=O)NCc2cccs2)c1 (configuration not stated) | 10% | -20% | -10% | 19% | -26%
O=C(Nc1ccc(NC(=O)c2ccco2)cc1)c1ccco1 | 1% | -15% | 1% | 2% | 0%
COc1cc(S(=O)(=O)Nc2cccc3cn[nH]c23)c(OC)cc1Cl | -13% | -5% | 0% | -13% | -9%
COc1ccc(-c2n[nH]c(=S)nc2-c2ccc(OC)cc2)cc1 | 3% | 7.1µM* | -7% | ? | 4%
Cc1ccc(NC(=O)Cc2nnc(SCC(=O)NC3CCCC3)n2C)c(C)c1 | -2% | 3% | 11% | 0% | 28%
COC(=O)C[C@H]1c2cc(C(F)(F)F)ccc2S(=O)(=O)N1C(C)(C)C | -3% | . | 6% | . | .
O=C(O)/C=C/C(=O)Nc1cccnc1 | -3% | -8% | 0% | ? | 2%
COc1ccc(C(=O)CCNc2ccc3c(c2)OCCO3)cc1 | ? | -34% | 23µM* | 8% | ?
O=C1NC(c2ccc(Cl)cc2)=COc2ccccc21 | 0% | -15% | -4% | -2% | ?
Cc1ccc(C2CC2C(=O)NNC(=S)Nc2cccc(Cl)c2)cc1 (configuration not stated) | -2% | -26% | 23% | -5% | -18%
O=C(NCC1CCCN(Cc2cccc(F)c2)C1)c1cccc2ccccc12 (configuration not stated) | 7% | -14% | -2% | 4% | ?
COc1cccc(/C=C/C(=O)OCC(=O)c2c[nH]c3ccccc23)c1 | ? | . | 17% | . | ?
CCOC(=O)c1sc(NC(=O)CSc2ncn[nH]2)c(C#N)c1C | 9.2µM* | 19% | 2.9µM* | 0% | -13%
O=C(Nc1ncc([N+](=O)[O-])s1)c1ccc2c(c1)OCO2 | 8% | 1.8µM* | -3% | 2.5µM* | ?
O=C(N/N=C/c1ccc(F)cc1)c1ccc(Br)cc1 | 0% | ? | -24% | -1% | ?
O=C(Nc1ccc(N2CCOCC2)cc1)c1cccc2ccccc12 | 9.2µM* | 0% | 29% | 3% | -8%
CN(C)c1cccc(F)c1C(=O)NC(=O)Nc1ccc(Cl)cc1 | ? | . | 10µM* | . | .
C/C=C/c1ccc(OCC(=O)Nc2ccc(C(N)=O)cc2)c(OC)c1 | 0% | -30% | ? | -21% | -15%
Cc1ccnc(NC(=S)NC(=O)/C=C/c2ccccc2)c1 | -1% | 2.8µM* | 8% | ? | ?
COc1ccc2c(c1)C(=O)N1[C@H]3c4cc(C)ccc4OC[C@@H]3[C@H](c3ccccc3)[C@]1(C)C(=O)N2 | ? | . | 15µM* | . | ?
COC(=O)CNC(c1ccccc1)c1cc(Br)ccc1NC(=O)OCc1ccccc1 (configuration not stated) | -2%[9.22 µM] | 2% | 2% | -18% | -6%
O=C(O)c1ccc(Cl)c(S(=O)(=O)N(Cc2ccccc2)c2ccccc2Cl)c1 | 1% | -28% | 8.2µM* | -22% | -24%
Cc1cc(C)c(C#N)c(SCSCc2ccccc2)n1 | -4% | 15% | ? | -3% | 14%
O=C(NC1CC1)c1cc2cc(Br)ccc2s1 | 0% | ? | 7% | 6% | 21%
Cc1cc(Nc2nc3ccccc3nc2Cl)n(-c2ccccc2C)n1 | 4% | ? | ? | -1% | -1%
SMILES | SW480 rereplic | RORgamma inh | MCF10A rerep | VP16 counter | ELG1 repair inh
CCOc1cc(C(=O)Nc2ccc3c4c(cccc24)C(=O)N3CC)cc(OCC)c1OCC | -6% | -25% | 19% | 22% | 21µM*
CCc1cccc2c(C(=O)COC(=O)/C=C/c3ccc(O)c(OC)c3)c[nH]c12 | 22% | ? | -52% | -9% | 21µM*
Cc1nc2cnc(N3CCN(C)CC3)nc2n(C2CC2)c1=O | . | -4% | . | 8% | .
O=C(CCC(=O)OCC(=O)c1ccc(-c2ccccc2)cc1)Nc1cccc2cccnc12 | -1% | 1.6µM* | 3% | 4µM* | 6%
COc1ccc(Cl)cc1NC(=O)NCC1CCN(Cc2cc(C)ccc2C)CC1 | 19% | -1% | 20% | -8% | ?
Cc1ccc(C(=O)Nc2ncc(Cc3ccc(F)cc3)s2)o1 | -2% | ? | ? | ? | ?
COc1ccccc1OCC(=O)NNc1c2ccccc2nc2ccccc12 | ? | 1.6µM* | 1% | 0.79µM* | ?
CCOc1ccc(NC(=S)NCc2ccc3c(c2)OCO3)cc1 | -55% | 7.9µM* | 0% | ? | 0%
CC(=O)Nc1ccc2c(c1)Cc1cc(N3C(=O)C=CC3=O)ccc1-2 | 13µM* | . | 5.2µM* | . | .
CCN(CC)c1ccc2cc(-c3nc4ccccc4n3C)c(=O)oc2c1 | 0.58µM* | 1% | ? | 2% | ?
COc1c(-c2coc3cc4c(cc3c2=O)CC(O)C(C)(C)O4)ccc2c1C=CC(C)(C)O2 (configuration not stated) | . | 1.1µM* | . | -4% | .
CN(C)c1ccc(/C=C/C(=O)c2cccnc2)cc1 | 3% | -14% | 8% | 4% | -3%
O=C(COC(=O)c1cc(S(=O)(=O)N2CCOCC2)ccc1O)Nc1cc(S(=O)(=O)N2CCCC2)ccc1Cl | -25% | 28% | -11% | -1% | -7%
Cc1noc(C)c1S(=O)(=O)N1CCC(C(N)=O)CC1 | 39% | -9% | -3% | 2% | -2%
Cc1cc(C)cc(NC(=S)N2CCN(S(=O)(=O)c3ccccc3)CC2)c1 | -2% | 11µM* | 6% | ? | 2%
CCC1(C2=CCCCC2)C(=O)NC(=S)N=C1N (configuration not stated) | -13% | . | -19% | . | .
O=C(C1=C[C@H](c2ccccc2)C[C@H](OCc2ccc(CO)cc2)O1)N1CCN(Cc2ccc3c(c2)OCO3)CC1 | 2%[9.22 µM] | 19% | ? | -13% | 8.2µM*
CCOc1cccc(/C=N/Nc2nc(N3CCCC3)nc(N3CCCC3)n2)c1O | -3% | ? | 3% | -5% | ?
O=C(O)CSc1ncccc1C(=O)O | 6% | 1% | 9.2µM* | -14% | -4%
CCOC(=O)c1cc2c(=O)n3ccccc3nc2n(CCCOC)c1=NC(=O)C(C)(C)C | 18µM* | -5% | ? | -6% | -10%
O=C1/C(=C/c2cccs2)SC(=S)N1CC(=O)N1CCCCC1CCO (configuration not stated) | -14% | 15% | -5% | -2% | ?
Cc1nc(N/N=C/c2ccc(O)cc2O)cc(N2CCOCC2)n1 | ? | ? | ? | -14% | ?
